Assays:
Assay in all cases: DAPPL (digital affinity profiling via proximity ligation, sequencing); 10 mM Tris-HCl pH 7.5, 50 mM NaCl, 1 mM DTT, 4% glycerol, room temperature, 30 min; GST-TFs on glutathione beads, 16-mer random dsDNA library, 0.1% formaldehyde crosslink after washing; high values mean tight binding
Settings in all cases: protein: recombinant; tags: N-terminal GST; dsDNA, one strand shown
[1] = molecular target: T1, ERF (Homo sapiens, UniProt P50548 1-548)
T1 sequence: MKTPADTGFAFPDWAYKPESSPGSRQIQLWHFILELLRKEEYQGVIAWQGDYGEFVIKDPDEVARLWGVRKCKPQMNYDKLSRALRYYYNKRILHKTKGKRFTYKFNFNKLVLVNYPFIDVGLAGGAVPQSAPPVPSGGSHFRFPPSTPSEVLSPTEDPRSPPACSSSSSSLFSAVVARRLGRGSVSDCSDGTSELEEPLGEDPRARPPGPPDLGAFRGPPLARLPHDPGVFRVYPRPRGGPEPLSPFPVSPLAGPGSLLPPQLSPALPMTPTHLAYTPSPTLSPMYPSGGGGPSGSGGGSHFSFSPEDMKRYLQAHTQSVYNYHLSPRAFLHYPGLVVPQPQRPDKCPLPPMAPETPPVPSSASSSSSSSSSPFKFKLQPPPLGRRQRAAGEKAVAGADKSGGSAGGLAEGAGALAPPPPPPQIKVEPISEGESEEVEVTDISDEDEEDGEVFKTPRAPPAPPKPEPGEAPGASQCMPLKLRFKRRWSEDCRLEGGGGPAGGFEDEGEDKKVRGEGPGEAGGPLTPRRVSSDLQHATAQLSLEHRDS
Method in brief: (§1)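 In yeast, human transcription factors were expressed with a GST fusion, then pulled down on glutathione beads and given DNA barcodes. Pooled with a tag-only sample, they were exposed to 200 nmole of a 16-mer random double-stranded DNA library (Tris/NaCl/DTT/glycerol buffer, room temperature, 30 min), washed, crosslinked with 0.1% formaldehyde, proximity-ligated using BsaI/T4 ligase for 1 h at 37 °C, PCR-amplified and read on an Illumina NextSeq500. Each hexamer's frequency of reads for a factor, divided by the matching frequency for the tag-only sample, gives the binding signal.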

[2] = molecular target: T2, ETV3L (Homo sapiens, UniProt Q6ZN32 1-361)
T2 sequence: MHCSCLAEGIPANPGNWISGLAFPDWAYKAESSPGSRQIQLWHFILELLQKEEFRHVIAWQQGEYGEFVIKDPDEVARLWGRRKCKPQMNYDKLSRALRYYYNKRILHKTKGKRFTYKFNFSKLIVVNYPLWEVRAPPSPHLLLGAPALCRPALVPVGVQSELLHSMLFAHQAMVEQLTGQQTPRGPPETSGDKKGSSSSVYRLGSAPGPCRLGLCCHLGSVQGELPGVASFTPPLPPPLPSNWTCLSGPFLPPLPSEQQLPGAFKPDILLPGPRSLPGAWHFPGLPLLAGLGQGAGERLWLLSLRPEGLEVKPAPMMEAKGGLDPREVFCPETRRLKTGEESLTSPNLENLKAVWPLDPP
Method in brief: as §1

[3] = molecular target: T3, ETS2 (Homo sapiens, UniProt P15036 1-469)
T3 sequence: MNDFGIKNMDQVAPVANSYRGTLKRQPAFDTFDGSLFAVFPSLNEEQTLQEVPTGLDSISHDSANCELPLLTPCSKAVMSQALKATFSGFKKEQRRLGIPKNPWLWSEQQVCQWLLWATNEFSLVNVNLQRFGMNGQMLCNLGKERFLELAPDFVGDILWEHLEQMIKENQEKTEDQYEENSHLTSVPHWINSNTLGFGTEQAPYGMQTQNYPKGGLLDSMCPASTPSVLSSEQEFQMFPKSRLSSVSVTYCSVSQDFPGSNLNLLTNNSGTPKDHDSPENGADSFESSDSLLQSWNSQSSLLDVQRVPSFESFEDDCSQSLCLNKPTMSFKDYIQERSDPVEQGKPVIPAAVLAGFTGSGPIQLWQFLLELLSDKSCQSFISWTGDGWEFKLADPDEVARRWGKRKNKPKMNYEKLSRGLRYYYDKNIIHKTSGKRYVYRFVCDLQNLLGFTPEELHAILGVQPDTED
Method in brief: as §1

[4] = molecular target: T4, SPDEF (Homo sapiens, UniProt O95238 1-335)
T4 sequence: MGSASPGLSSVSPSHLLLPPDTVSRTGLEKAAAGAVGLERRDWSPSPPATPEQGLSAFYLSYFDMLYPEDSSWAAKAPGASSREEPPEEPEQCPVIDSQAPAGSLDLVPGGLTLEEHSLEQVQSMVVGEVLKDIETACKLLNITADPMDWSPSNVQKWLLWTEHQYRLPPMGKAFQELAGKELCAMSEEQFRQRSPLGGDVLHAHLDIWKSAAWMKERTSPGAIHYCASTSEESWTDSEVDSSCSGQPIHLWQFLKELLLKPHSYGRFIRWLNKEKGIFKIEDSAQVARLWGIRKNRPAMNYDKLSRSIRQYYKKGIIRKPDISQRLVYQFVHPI
Method in brief: as §1

[5] = molecular target: T5, ETV7 (Homo sapiens, UniProt Q9Y603 1-341)
T5 sequence: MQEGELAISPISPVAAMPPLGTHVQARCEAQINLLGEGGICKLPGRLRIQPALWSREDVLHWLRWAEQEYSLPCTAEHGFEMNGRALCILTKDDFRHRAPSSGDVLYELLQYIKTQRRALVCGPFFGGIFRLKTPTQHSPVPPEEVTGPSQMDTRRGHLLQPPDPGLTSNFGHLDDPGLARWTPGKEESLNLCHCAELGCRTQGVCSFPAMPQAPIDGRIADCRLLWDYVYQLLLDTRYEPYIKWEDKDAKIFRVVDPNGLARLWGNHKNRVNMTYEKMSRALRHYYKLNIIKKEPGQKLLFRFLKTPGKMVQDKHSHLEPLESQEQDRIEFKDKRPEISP
Method in brief: as §1

[6] = molecular target: T6, ELF5 (Homo sapiens, UniProt Q9UKW6-2 1-255)
T6 sequence: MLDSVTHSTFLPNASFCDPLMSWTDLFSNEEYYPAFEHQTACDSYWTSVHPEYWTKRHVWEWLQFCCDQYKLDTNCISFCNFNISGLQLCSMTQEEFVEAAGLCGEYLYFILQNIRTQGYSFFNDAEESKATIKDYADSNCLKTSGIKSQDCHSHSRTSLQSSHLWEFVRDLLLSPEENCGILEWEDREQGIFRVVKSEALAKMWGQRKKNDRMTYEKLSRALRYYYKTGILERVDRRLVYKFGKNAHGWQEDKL
Method in brief: as §1

[7] = molecular target: T7, ETV3 (Homo sapiens, UniProt P41162-2 1-143)
T7 sequence: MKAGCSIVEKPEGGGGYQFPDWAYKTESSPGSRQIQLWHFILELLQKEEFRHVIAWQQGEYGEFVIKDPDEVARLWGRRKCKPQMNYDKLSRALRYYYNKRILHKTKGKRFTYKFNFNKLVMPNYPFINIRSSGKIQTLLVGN
Method in brief: as §1

[8] = molecular target: ETV6 (Homo sapiens, UniProt P41212 1-452)
ETV6, sequence (P41212 whole entry): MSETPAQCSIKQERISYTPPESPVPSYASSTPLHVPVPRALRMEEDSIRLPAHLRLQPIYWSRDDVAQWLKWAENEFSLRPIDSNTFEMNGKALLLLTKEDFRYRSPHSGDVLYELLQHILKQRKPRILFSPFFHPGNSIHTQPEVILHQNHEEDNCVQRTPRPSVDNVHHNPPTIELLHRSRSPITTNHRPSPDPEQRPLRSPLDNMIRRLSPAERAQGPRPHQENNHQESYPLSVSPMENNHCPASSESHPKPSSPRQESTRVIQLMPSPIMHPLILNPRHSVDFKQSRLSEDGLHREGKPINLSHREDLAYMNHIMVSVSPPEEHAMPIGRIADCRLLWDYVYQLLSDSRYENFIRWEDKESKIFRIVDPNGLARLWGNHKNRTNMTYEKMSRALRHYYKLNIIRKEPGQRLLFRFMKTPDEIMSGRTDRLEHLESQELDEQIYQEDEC
Method in brief: as §1

Sequence: CGGTCT
- binding signal [1]: 1.21 fold enrichment (6-mer frequency, TF over GST control)
- binding signal [2]: 1.15 fold enrichment (6-mer frequency, TF over GST control)
- binding signal [3]: 1.16 fold enrichment (6-mer frequency, TF over GST control)
- binding signal [4]: 1.09 fold enrichment (6-mer frequency, TF over GST control)
- binding signal [5]: 1.11 fold enrichment (6-mer frequency, TF over GST control)
- binding signal [6]: 1.1 fold enrichment (6-mer frequency, TF over GST control)
- binding signal [7]: 1.22 fold enrichment (6-mer frequency, TF over GST control)
- binding signal [8]: 1.09 fold enrichment (6-mer frequency, TF over GST control)

Sequence: TACTAG
- binding signal [1]: 1.07 fold enrichment (6-mer frequency, TF over GST control)
- binding signal [2]: 1.04 fold enrichment (6-mer frequency, TF over GST control)
- binding signal [3]: 1 fold enrichment (6-mer frequency, TF over GST control)
- binding signal [4]: 1.01 fold enrichment (6-mer frequency, TF over GST control)
- binding signal [5]: 1 fold enrichment (6-mer frequency, TF over GST control)

Sequence: TGTTCG
- binding signal [1]: 1.2 fold enrichment (6-mer frequency, TF over GST control)
- binding signal [2]: 1.01 fold enrichment (6-mer frequency, TF over GST control)
- binding signal [3]: 1.15 fold enrichment (6-mer frequency, TF over GST control)
- binding signal [4]: 1.03 fold enrichment (6-mer frequency, TF over GST control)
- binding signal [5]: 1.15 fold enrichment (6-mer frequency, TF over GST control)
- binding signal [6]: 1.03 fold enrichment (6-mer frequency, TF over GST control)
- binding signal [7]: 1.01 fold enrichment (6-mer frequency, TF over GST control)

Sequence: CCGCTA
- binding signal [1]: 1.38 fold enrichment (6-mer frequency, TF over GST control)
- binding signal [2]: 1.27 fold enrichment (6-mer frequency, TF over GST control)
- binding signal [3]: 1.32 fold enrichment (6-mer frequency, TF over GST control)
- binding signal [4]: 1.38 fold enrichment (6-mer frequency, TF over GST control)
- binding signal [5]: 1.36 fold enrichment (6-mer frequency, TF over GST control)
- binding signal [6]: 1.41 fold enrichment (6-mer frequency, TF over GST control)
- binding signal [7]: 1.34 fold enrichment (6-mer frequency, TF over GST control)
- binding signal [8]: 1.4 fold enrichment (6-mer frequency, TF over GST control)

Sequence: CCTCAT
- binding signal [1]: 1.32 fold enrichment (6-mer frequency, TF over GST control)
- binding signal [2]: 1.37 fold enrichment (6-mer frequency, TF over GST control)
- binding signal [3]: 1.29 fold enrichment (6-mer frequency, TF over GST control)
- binding signal [4]: 1.31 fold enrichment (6-mer frequency, TF over GST control)
- binding signal [5]: 1.25 fold enrichment (6-mer frequency, TF over GST control)
- binding signal [6]: 1.58 fold enrichment (6-mer frequency, TF over GST control)
- binding signal [7]: 1.32 fold enrichment (6-mer frequency, TF over GST control)
- binding signal [8]: 1.39 fold enrichment (6-mer frequency, TF over GST control)

Sequence: CTCCGT
- binding signal [1]: 1.07 fold enrichment (6-mer frequency, TF over GST control)
- binding signal [2]: 1.19 fold enrichment (6-mer frequency, TF over GST control)
- binding signal [3]: 1.22 fold enrichment (6-mer frequency, TF over GST control)
- binding signal [4]: 1.05 fold enrichment (6-mer frequency, TF over GST control)
- binding signal [5]: 1.33 fold enrichment (6-mer frequency, TF over GST control)
- binding signal [6]: 1.14 fold enrichment (6-mer frequency, TF over GST control)
- binding signal [7]: 1.22 fold enrichment (6-mer frequency, TF over GST control)
- binding signal [8]: 1.16 fold enrichment (6-mer frequency, TF over GST control)

Sequence: GCTGTA
- binding signal [1]: 1.24 fold enrichment (6-mer frequency, TF over GST control)
- binding signal [2]: 1.02 fold enrichment (6-mer frequency, TF over GST control)
- binding signal [3]: 1.1 fold enrichment (6-mer frequency, TF over GST control)
- binding signal [4]: 1.12 fold enrichment (6-mer frequency, TF over GST control)
- binding signal [5]: 1.09 fold enrichment (6-mer frequency, TF over GST control)
- binding signal [6]: 1.07 fold enrichment (6-mer frequency, TF over GST control)
- binding signal [7]: 1.08 fold enrichment (6-mer frequency, TF over GST control)
- binding signal [8]: 1.13 fold enrichment (6-mer frequency, TF over GST control)

Sequence: TCGCGC
- binding signal [1]: 1.12 fold enrichment (6-mer frequency, TF over GST control)
- binding signal [2]: 1.02 fold enrichment (6-mer frequency, TF over GST control)
- binding signal [3]: 1.12 fold enrichment (6-mer frequency, TF over GST control)
- binding signal [4]: 1.14 fold enrichment (6-mer frequency, TF over GST control)
- binding signal [5]: 1.23 fold enrichment (6-mer frequency, TF over GST control)
- binding signal [6]: 1.03 fold enrichment (6-mer frequency, TF over GST control)

Sequence: TGTCCA
- binding signal [1]: 1.09 fold enrichment (6-mer frequency, TF over GST control)
- binding signal [2]: 1.2 fold enrichment (6-mer frequency, TF over GST control)
- binding signal [3]: 1.14 fold enrichment (6-mer frequency, TF over GST control)
- binding signal [4]: 1.13 fold enrichment (6-mer frequency, TF over GST control)
- binding signal [5]: 1.18 fold enrichment (6-mer frequency, TF over GST control)
- binding signal [6]: 1.05 fold enrichment (6-mer frequency, TF over GST control)
- binding signal [7]: 1.13 fold enrichment (6-mer frequency, TF over GST control)
- binding signal [8]: 1.12 fold enrichment (6-mer frequency, TF over GST control)

Sequence: ATTAGG
- binding signal [1]: 1.26 fold enrichment (6-mer frequency, TF over GST control)
- binding signal [2]: 1.12 fold enrichment (6-mer frequency, TF over GST control)
- binding signal [3]: 1.06 fold enrichment (6-mer frequency, TF over GST control)
- binding signal [4]: 1.11 fold enrichment (6-mer frequency, TF over GST control)
- binding signal [5]: 1.15 fold enrichment (6-mer frequency, TF over GST control)
- binding signal [6]: 1.12 fold enrichment (6-mer frequency, TF over GST control)
- binding signal [7]: 1.06 fold enrichment (6-mer frequency, TF over GST control)
- binding signal [8]: 1.09 fold enrichment (6-mer frequency, TF over GST control)

Source: paper PMC7862700, “An all-to-all approach to the identification of sequence-specific readers for epigenetic DNA modifications on cytosine”
